Laboratory results from PubChem BioAssay AID1159580 (chemical genetic matrix, 2015).
Out of some 5,500 compounds screened, about 2,000 (36%) were called active. Inconclusive results (about 18%) are left out. Cut-off read from the data, not from the text of the source: active = normalized growth mostly below about 0.91 (no sharp cut-off); inconclusive = no clear call, values can overlap the other calls; inactive = mostly above about 0.92. The list shows a part of the results.

Assay: chemical genetic growth profiling, strain panel (AID 1159580);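 note: tested at 20 µM; growth read once vehicle control cultures reached saturation at 30 °C; 1 = growth at the plate median or of vehicle wells; lower values mean less growth of the strain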
Settings: growth OD

Measured: normalized growth

O=C(O)COc1cc(Cl)c(Cl)cc1Cl
inactive: S. cerevisiae deletion strains, locus YJR075W, strain HOC1, active compounds read low 1.01 | S. cerevisiae deletion strains, locus YKL009W, strain mrt4, active compounds read low 1.05 | S. cerevisiae deletion strains, locus YKL068W, active compounds read low 1.01 | S. cerevisiae deletion strains, locus YKL085W, strain MDH1 (second series), active compounds read low 1.01 | S. cerevisiae deletion strains, locus YKL085W, strain MDH1, active compounds read low 1.01 | S. cerevisiae deletion strains, locus YKL160W, strain elf1, active compounds read low 1 | S. cerevisiae deletion strains, locus YKL190W, strain CNB1, active compounds read low 0.995 | S. cerevisiae deletion strains, locus YKR001C, strain vps1, active compounds read low 1.04 | S. cerevisiae deletion strains, locus YKR026C, strain gcn3, active compounds read low 1 | S. cerevisiae deletion strains, locus YKR091W, strain srl3, active compounds read low 1 | S. cerevisiae deletion strains, locus YLL001W, strain dnm1, active compounds read low 1.01 | S. cerevisiae deletion strains, locus YLL026W, active compounds read low 0.998 | S. cerevisiae deletion strains, locus YLL041C, strain sdh2, active compounds read low 1 | S. cerevisiae deletion strains, locus YLR027C, strain aat2, active compounds read low 1 | S. cerevisiae deletion strains, locus YLR039C, strain RIC1, active compounds read low 1.06 | S. cerevisiae deletion strains, locus YLR058C, strain SHM2, active compounds read low 1.01 | S. cerevisiae deletion strains, locus YLR102C, strain apc9, active compounds read low 1.02 | S. cerevisiae deletion strains, locus YLR113W, strain HOG1, active compounds read low 0.963 | S. cerevisiae deletion strains, locus YLR221C, strain rsa3, active compounds read low 1 | S. cerevisiae deletion strains, locus YLR258W, strain gsy2, active compounds read low 1.01 | S. cerevisiae deletion strains, locus YLR262C, strain YPT6 (second series), active compounds read low 1.01 | S. cerevisiae deletion strains, locus YLR262C, strain YPT6, active compounds read low 1.07 | S. cerevisiae deletion strains, locus YLR268W, strain sec22, active compounds read low 1.02 | S. cerevisiae deletion strains, locus YLR320W, strain mms22, active compounds read low 0.994 | S. cerevisiae deletion strains, locus YLR330W, strain CHS5, active compounds read low 1.01 | S. cerevisiae deletion strains, locus YLR342W, strain FKS1 (second series), active compounds read low 1.02 | S. cerevisiae deletion strains, locus YLR342W, strain FKS1, active compounds read low 0.999 | S. cerevisiae deletion strains, locus YLR357W, strain rsc2, active compounds read low 0.964 | S. cerevisiae deletion strains, locus YLR370C, strain arc18, active compounds read low 1 | S. cerevisiae deletion strains, locus YLR371W, strain rom2, active compounds read low 1.02 | S. cerevisiae deletion strains, locus YLR384C, strain iki3, active compounds read low 1 | S. cerevisiae deletion strains, locus YLR418C, strain cdc73, active compounds read low 1.04 | S. cerevisiae deletion strains, locus YML016C, strain PPZ1, active compounds read low 1.01 | S. cerevisiae deletion strains, locus YML032C, strain rad52, active compounds read low 1.02 | S. cerevisiae deletion strains, locus YML120C, strain ndi1, active compounds read low 0.999 | S. cerevisiae deletion strains, locus YML124C, strain tub3, active compounds read low 1.02 | S. cerevisiae deletion strains, locus YMR058W, strain fet3, active compounds read low 1 | S. cerevisiae deletion strains, locus YMR078C, strain ctf18, active compounds read low 1.03 | S. cerevisiae deletion strains, locus YMR125W, strain sto1, active compounds read low 0.994 | S. cerevisiae deletion strains, locus YMR129W, active compounds read low 1.01 | S. cerevisiae deletion strains, locus YMR205C, strain PFK2, active compounds read low 0.992 | S. cerevisiae deletion strains, locus YMR223W, strain ubp8, active compounds read low 1.02 | S. cerevisiae deletion strains, locus YMR231W, strain pep5, active compounds read low 1.01 | S. cerevisiae deletion strains, locus YMR263W, strain SAP30, active compounds read low 1.01 | S. cerevisiae deletion strains, locus YMR307W, strain GAS1, active compounds read low 1.02 | S. cerevisiae deletion strains, locus YNL067W, strain RPL9B, active compounds read low 1.01 | S. cerevisiae deletion strains, locus YNL071W, strain lat1, active compounds read low 0.994 | S. cerevisiae deletion strains, locus YNL128W, strain TEP1, active compounds read low 1.02 | S. cerevisiae deletion strains, locus YNL153C, strain GIM3, active compounds read low 1 | S. cerevisiae deletion strains, locus YNL183C, strain NPR1, active compounds read low 0.953 | S. cerevisiae deletion strains, locus YNL209W, strain ssb2, active compounds read low 1 | S. cerevisiae deletion strains, locus YNL233W, strain BNI4, active compounds read low 1.01 | S. cerevisiae deletion strains, locus YNL248C, strain rpa49, active compounds read low 0.992 | S. cerevisiae deletion strains, locus YNL250W, strain rad50, active compounds read low 1.03 | S. cerevisiae deletion strains, locus YNL271C, strain bni1, active compounds read low 1.02 | S. cerevisiae deletion strains, locus YNL298W, strain CLA4, active compounds read low 1.03 | S. cerevisiae deletion strains, locus YNL307C, strain MCK1, active compounds read low 1.03 | S. cerevisiae deletion strains, locus YNL322C, strain KRE1 (second series), active compounds read low 0.992 | S. cerevisiae deletion strains, locus YNL322C, strain KRE1, active compounds read low 1.01 | S. cerevisiae deletion strains, locus YNR049C, strain mso1, active compounds read low 0.988 | S. cerevisiae deletion strains, locus YNR052C, strain pop2, active compounds read low 1.01 | S. cerevisiae deletion strains, locus YOL006C, strain TOP1, active compounds read low 1.06 | S. cerevisiae deletion strains, locus YOL012C, strain htz1 1.75 | S. cerevisiae deletion strains, locus YOL147C, strain pex11, active compounds read low 1.02 | S. cerevisiae deletion strains, locus YOR001W, strain rrp6, active compounds read low 1 | S. cerevisiae deletion strains, locus YOR061W, strain CKA2, active compounds read low 1.01 | S. cerevisiae deletion strains, locus YOR069W, strain VPS5, active compounds read low 1.01 | S. cerevisiae deletion strains, locus YOR070C, strain gyp1, active compounds read low 0.991 | S. cerevisiae deletion strains, locus YOR080W, strain dia2, active compounds read low 0.988 | S. cerevisiae deletion strains, locus YOR083W, strain WHI5, active compounds read low 1.01 | S. cerevisiae deletion strains, locus YOR106W, strain vam3, active compounds read low 1.02 | S. cerevisiae deletion strains, locus YOR136W, strain idh2, active compounds read low 1.02 | S. cerevisiae deletion strains, locus YOR144C, strain elg1, active compounds read low 1.03 | S. cerevisiae deletion strains, locus YOR184W, strain ser1, active compounds read low 1.03 | S. cerevisiae deletion strains, locus YOR231W, strain MKK1, active compounds read low 1.01 | S. cerevisiae deletion strains, locus YOR265W, strain rbl2, active compounds read low 0.998 | S. cerevisiae deletion strains, locus YOR270C, strain vph1, active compounds read low 1.02 | S. cerevisiae deletion strains, locus YOR290C, strain snf2, active compounds read low 1.02 | S. cerevisiae deletion strains, locus YOR316C, strain cot1, active compounds read low 1.01 | S. cerevisiae deletion strains, locus YPL051W, strain arl3, active compounds read low 0.999 | S. cerevisiae deletion strains, locus YPL055C, strain LGE1, active compounds read low 1.03 | S. cerevisiae deletion strains, locus YPL078C, strain atp4, active compounds read low 1 | S. cerevisiae deletion strains, locus YPL106C, strain sse1, active compounds read low 0.973 | S. cerevisiae deletion strains, locus YPL240C, strain hsp82, active compounds read low 1 | S. cerevisiae deletion strains, locus YPL241C, strain CIN2, active compounds read low 1.01 | S. cerevisiae deletion strains, locus YPL256C, strain CLN2, active compounds read low 1.04 | S. cerevisiae deletion strains, locus YPR119W, strain clb2, active compounds read low 1.02 | S. cerevisiae deletion strains, locus YPR141C, strain kar3, active compounds read low 1.03 | S. cerevisiae deletion strains, locus YPR163C, strain tif3, active compounds read low 1.02 | S. cerevisiae deletion strains, locus YPR167C, strain met16, active compounds read low 1.02 | S. cerevisiae deletion strains, strain wtn01, active compounds read low 1.02 | S. cerevisiae strains, strain wild type, active compounds read low 1.01
